Hit rate of the full screen: of about 5,500 compounds, about 2,000 (36%) were called active. Inconclusive results (about 18%) are left out. Rule as the data show it: active = normalized growth mostly below about 0.91 (no sharp cut-off); inconclusive = no clear call, values can overlap the other calls; inactive = mostly above about 0.92. Some of the results follow.
Assay: chemical genetic growth profiling, strain panel (AID 1159580);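 also: tested at 20 µM; growth read once vehicle control cultures reached saturation at 30 °C; 1 = growth at the plate median or of vehicle wells; lower values mean less growth of the strain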
Conditions: S. cerevisiae deletion strains, growth OD

Measured: normalized growth

C=C1C2CC[C@H]3[C@]4(C)C[C@H](OC5OC(CO)C(OS(=O)(=O)O)C(OS(=O)(=O)O)C5OC(=O)CC(C)C)C[C@@H](C(=O)O)[C@H]4CC[C@]3(C2)[C@H]1O (some centres undefined)
inactive: locus YAL013W, strain DEP1, stronger effect = lower value 1.01 | locus YAL021C, strain ccr4, stronger effect = lower value 0.974 | locus YAL026C, strain drs2, stronger effect = lower value 1.01 | locus YAL030W, strain snc1, stronger effect = lower value 1.01 | locus YBL061C, strain skt5, stronger effect = lower value 1.01 | locus YBR009C, strain hhf1, stronger effect = lower value 1.02 | locus YBR021W, strain FUR4, stronger effect = lower value 1.02 | locus YBR023C, strain chs3, stronger effect = lower value 1.01 | locus YBR171W, strain sec66, stronger effect = lower value 1.01 | locus YBR229C, strain ROT2, stronger effect = lower value 1.01 | locus YBR231C, strain swc5, stronger effect = lower value 1.02 | locus YBR279W, strain paf1, stronger effect = lower value 1.01 | locus YCL011C, strain gbp2, stronger effect = lower value 1.01 | locus YCL016C, strain dcc1, stronger effect = lower value 1 | locus YCL029C, strain bik1, stronger effect = lower value 0.983 | locus YCL061C, strain MRC1, stronger effect = lower value 1.01 | locus YCL069W, strain vba3, stronger effect = lower value 1.02 | locus YCR088W, strain abp1, stronger effect = lower value 1.01 | locus YDL005C, strain med2, stronger effect = lower value 1 | locus YDL035C, strain GPR1, stronger effect = lower value 1.01 | locus YDL040C, strain nat1, stronger effect = lower value 1 | locus YDL074C, strain BRE1, stronger effect = lower value 1.04 | locus YDL101C, strain DUN1, stronger effect = lower value 1.02 | locus YDL134C, strain PPH21, stronger effect = lower value 1.01 | locus YDL185W, strain tfp1, stronger effect = lower value 0.986 | locus YDL192W, strain arf1, stronger effect = lower value 0.986 | locus YDR001C, strain nth1, stronger effect = lower value 1.01 | locus YDR069C, strain doa4, stronger effect = lower value 1.02 | locus YDR101C, strain arx1, stronger effect = lower value 0.979 | locus YDR137W, strain rgp1, stronger effect = lower value 1.01 | locus YDR150W, strain NUM1, stronger effect = lower value 1.01 | locus YDR159W, strain sac3, stronger effect = lower value 1.01 | locus YDR162C, strain NBP2, stronger effect = lower value 1.04 | locus YDR195W, strain ref2 0.999 | locus YDR297W, strain sur2, stronger effect = lower value 1.01 | locus YDR318W, strain mcm21, stronger effect = lower value 0.978 | locus YDR334W, strain swr1, stronger effect = lower value 1.01 | locus YDR335W, strain msn5, stronger effect = lower value 1.01 | locus YDR388W, stronger effect = lower value 0.988 | locus YDR392W, strain spt3, stronger effect = lower value 0.942 | locus YDR502C, strain sam2, stronger effect = lower value 0.994 | locus YEL003W, strain gim4, stronger effect = lower value 1.01 | locus YEL037C, strain rad23, stronger effect = lower value 1.01 | locus YEL061C, strain CIN8 (second series), stronger effect = lower value 1 | locus YEL061C, strain CIN8, stronger effect = lower value 1 | locus YER015W, strain faa2, stronger effect = lower value 1.01 | locus YER016W, strain bim1, stronger effect = lower value 1.01 | locus YER110C, stronger effect = lower value 0.975 | locus YER111C, strain swi4, stronger effect = lower value 1.01 | locus YER155C, strain BEM2 (second series), stronger effect = lower value 1.02 | locus YER155C, strain BEM2, stronger effect = lower value 1.02 | locus YER167W, strain BCK2, stronger effect = lower value 1 | locus YFR010W, strain ubp6, stronger effect = lower value 1.01 | locus YGL078C, strain dbp3, stronger effect = lower value 0.978 | locus YGL086W, strain mad1, stronger effect = lower value 0.972 | locus YGL167C, strain pmr1, stronger effect = lower value 1.01 | locus YGL173C, strain kem1, stronger effect = lower value 1.01 | locus YGL227W, strain vid30, stronger effect = lower value 1.01 | locus YGL240W, strain doc1, stronger effect = lower value 1.03 | locus YGL248W, strain PDE1, stronger effect = lower value 1.01 | locus YGL253W, strain hxk2, stronger effect = lower value 1.01 | locus YGR078C, strain PAC10, stronger effect = lower value 1.03 | locus YGR135W, strain pre9, stronger effect = lower value 0.987 | locus YGR229C, strain SMI1, stronger effect = lower value 1.02 | locus YGR252W, strain gcn5, stronger effect = lower value 1.02 | locus YHR013C, strain ard1, stronger effect = lower value 0.999 | locus YHR027C, strain rpn1, stronger effect = lower value 1.01 | locus YHR030C, strain SLT2, stronger effect = lower value 1 | locus YHR079C, strain IRE1 (second series), stronger effect = lower value 0.987 | locus YHR094C, strain hxt1, stronger effect = lower value 0.988 | locus YHR129C, strain ARP1, stronger effect = lower value 1.01 | locus YHR142W, strain chs7, stronger effect = lower value 0.985 | locus YHR200W, strain rpn10, stronger effect = lower value 0.996 | locus YIL066C, strain RNR3, stronger effect = lower value 1.02 | locus YIL073C, strain SPO22, stronger effect = lower value 0.966 | locus YIL125W, strain kgd1, stronger effect = lower value 0.97 | locus YIR030C, strain dcg1, stronger effect = lower value 0.99 | locus YJL092W, strain hpr5, stronger effect = lower value 1.01 | locus YJL095W, strain BCK1 (second series), stronger effect = lower value 1.01 | locus YJL095W, strain BCK1, stronger effect = lower value 1.02 | locus YJL115W, strain asf1, stronger effect = lower value 1.01 | locus YJL129C, strain trk1, stronger effect = lower value 1.01 | locus YJL134W, strain LCB3, stronger effect = lower value 1.01 | locus YJL154C, strain vps35, stronger effect = lower value 1.01 | locus YJL164C, strain tpk1, stronger effect = lower value 1 | locus YJL166W, strain qcr8, stronger effect = lower value 1 | locus YJL168C, strain set2, stronger effect = lower value 0.985 | locus YJL187C, strain SWE1 (second series), stronger effect = lower value 1.02 | locus YJL187C, strain SWE1, stronger effect = lower value 1.02

Source: PubChem BioAssay AID1159580 (chemical genetic matrix, 2015)
